Reference: PubChem BioAssay
For some assays here: Potency and affinity values are given separately. The source made the active and inactive calls. Unless noted, how the calls were made is not given here.

How the values were obtained:
[1] = antimalarial activity against Dd2 strain (AID 2302;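 active means growth inhibition above 50% at the single 2 µM test dose, taken to imply half-maximal potency below 2 µM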;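 further: 0% = DMSO untreated growth and 100% = chloroquine plus artemisinin killed control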); conditions: P. falciparum Dd2 in RBCs, LDH growth readout, 72 h; at 2 µM; stronger effect = higher value
[2] = HepG2 cytotoxicity, primary screen, cytotoxicity control for P. falciparum antimalarial project, cell-based, ATP luminescence (AID 2303;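 active means inhibition above 50%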;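 further: 0% = DMSO wells and 100% = digitonin-killed cells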); conditions: HepG2 viability, 24-48 h, at 10 µM, stronger effect = higher value
[3] = molecular target: L-lactate dehydrogenase (Plasmodium falciparum (isolate CDC / Honduras)) (UniProt Q27743); assay: PfLDH activity inhibition – cell lysate, 3D7 strain, counter-screen for P. falciparum growth inhibition project (AID 2304);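 further: 0% = vehicle and 100% = reference inhibitor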; conditions: P. falciparum 3D7 crude extract, LDH APAD/NBT absorbance; at 2 µM; stronger effect = higher value
[4] = inhibition of 3D7 malaria parasite growth – strain 3D7 (AID 2306);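 further: 0% = DMSO wells and 100% = chloroquine plus artemisinin control wells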; conditions: P. falciparum 3D7 erythrocytic growth, LDH absorbance, 72 h; at 2 µM; stronger effect = higher value
[5] = molecular target: Calcium-dependent protein kinase 1 (Plasmodium falciparum (isolate 3D7)) (UniProt P62344); assay: PfCDPK1 kinase inhibitors, biochemical, TCAMS library (AID 1159585; cut-off not given, nearly all actives have IC50 up to about 0.98 µM;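 further: inhibitors leave more ATP so luminescence rises with inhibition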); conditions: recombinant PfCDPK1, Kinase-Glo ATP depletion luminescence
[6] = molecular target: Plasmodium falciparum protein kinase 6 (PK6, PF3D7_1337100) (UniProt Q8IDW1); assay: PfPK6 kinase inhibitors, biochemical, TCAMS library (AID 1159586); conditions: recombinant PfPK6, Kinase-Glo ATP depletion luminescence
[7] = molecular target: Protein kinase 7 (PK7), Plasmodium falciparum 3D7 (PF3D7_0213400) (UniProt Q7YTF7); assay: inhibition of Plasmodium PK7 catalytic activity – biochemical, TCAMS antimalarial set, Kinase-Glo luminescence (AID 1159587); conditions: recombinant PfPK7, Kinase-Glo ATP depletion luminescence
[8] = molecular target: Calcium-dependent protein kinase 4 (Plasmodium falciparum (isolate 3D7)) (UniProt Q8IBS5); assay: PfCDPK4 kinase inhibitors, biochemical, TCAMS library (AID 1159588; cut-off not given, nearly all actives have IC50 up to about 0.91 µM); conditions: recombinant PfCDPK4, Kinase-Glo ATP depletion luminescence
Calcium-dependent protein kinase 4 (Plasmodium falciparum (isolate 3D7)), sequence (Q8IBS5 whole entry, looked up): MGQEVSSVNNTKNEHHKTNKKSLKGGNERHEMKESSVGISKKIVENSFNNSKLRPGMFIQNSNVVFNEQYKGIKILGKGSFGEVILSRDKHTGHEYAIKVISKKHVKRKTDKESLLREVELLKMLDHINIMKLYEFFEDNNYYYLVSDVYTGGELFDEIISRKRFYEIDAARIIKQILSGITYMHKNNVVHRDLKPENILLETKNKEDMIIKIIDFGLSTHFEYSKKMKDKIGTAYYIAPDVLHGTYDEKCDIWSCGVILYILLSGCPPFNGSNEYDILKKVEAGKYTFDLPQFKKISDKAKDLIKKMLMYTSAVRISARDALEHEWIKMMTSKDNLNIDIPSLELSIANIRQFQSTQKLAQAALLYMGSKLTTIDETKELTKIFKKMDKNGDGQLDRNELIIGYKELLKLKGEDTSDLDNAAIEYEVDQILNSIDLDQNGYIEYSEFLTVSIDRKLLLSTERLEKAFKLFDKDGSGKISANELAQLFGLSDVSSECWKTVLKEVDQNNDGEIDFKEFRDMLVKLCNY

L-lactate dehydrogenase (Plasmodium falciparum (isolate CDC / Honduras)), sequence (Q27743 whole entry, looked up): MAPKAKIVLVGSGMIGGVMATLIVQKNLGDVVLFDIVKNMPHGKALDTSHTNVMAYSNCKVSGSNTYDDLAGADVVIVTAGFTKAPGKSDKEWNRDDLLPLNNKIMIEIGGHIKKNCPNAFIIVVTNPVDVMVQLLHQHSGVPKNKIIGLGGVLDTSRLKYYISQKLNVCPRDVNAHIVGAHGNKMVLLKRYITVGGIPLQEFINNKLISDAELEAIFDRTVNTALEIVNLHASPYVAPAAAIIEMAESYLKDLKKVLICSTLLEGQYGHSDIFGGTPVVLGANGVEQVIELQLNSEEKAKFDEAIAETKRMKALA
Plasmodium falciparum protein kinase 6 (PK6, PF3D7_1337100), sequence (Q8IDW1 1-305): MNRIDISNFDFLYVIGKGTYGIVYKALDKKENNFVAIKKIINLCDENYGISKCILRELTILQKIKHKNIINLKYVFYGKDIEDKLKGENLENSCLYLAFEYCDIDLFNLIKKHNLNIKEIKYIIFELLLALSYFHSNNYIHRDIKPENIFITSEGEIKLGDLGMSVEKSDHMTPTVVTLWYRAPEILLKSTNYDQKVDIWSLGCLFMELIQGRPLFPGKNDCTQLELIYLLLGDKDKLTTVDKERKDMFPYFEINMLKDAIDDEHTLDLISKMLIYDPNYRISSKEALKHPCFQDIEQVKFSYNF
Protein kinase 7 (PK7), Plasmodium falciparum 3D7 (PF3D7_0213400), sequence (Q7YTF7 1-343): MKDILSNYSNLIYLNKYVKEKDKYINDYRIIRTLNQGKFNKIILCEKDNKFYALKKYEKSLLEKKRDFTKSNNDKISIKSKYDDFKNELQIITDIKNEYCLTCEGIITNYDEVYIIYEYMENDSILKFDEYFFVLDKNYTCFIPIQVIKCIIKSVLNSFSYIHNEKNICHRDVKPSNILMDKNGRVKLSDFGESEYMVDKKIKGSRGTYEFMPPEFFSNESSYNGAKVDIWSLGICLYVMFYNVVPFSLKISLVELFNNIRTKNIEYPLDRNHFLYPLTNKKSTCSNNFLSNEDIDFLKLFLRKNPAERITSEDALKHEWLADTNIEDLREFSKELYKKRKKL
Calcium-dependent protein kinase 1 (Plasmodium falciparum (isolate 3D7)), sequence (P62344 whole entry, looked up): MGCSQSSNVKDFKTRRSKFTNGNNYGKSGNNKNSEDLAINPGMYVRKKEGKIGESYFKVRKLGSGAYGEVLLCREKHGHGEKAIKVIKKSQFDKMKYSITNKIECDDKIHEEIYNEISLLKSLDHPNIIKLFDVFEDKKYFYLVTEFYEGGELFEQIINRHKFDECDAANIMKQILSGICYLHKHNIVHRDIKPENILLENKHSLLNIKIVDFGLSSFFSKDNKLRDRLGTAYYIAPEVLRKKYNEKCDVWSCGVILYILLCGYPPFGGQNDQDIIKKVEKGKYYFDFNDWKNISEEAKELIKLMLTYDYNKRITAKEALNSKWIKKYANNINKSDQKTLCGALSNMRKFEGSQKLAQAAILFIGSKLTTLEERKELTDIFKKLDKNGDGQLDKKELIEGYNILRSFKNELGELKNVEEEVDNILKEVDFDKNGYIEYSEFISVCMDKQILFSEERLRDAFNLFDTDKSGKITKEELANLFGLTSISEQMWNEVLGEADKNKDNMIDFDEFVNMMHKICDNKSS

CN1CCC(C(=O)Nc2cccc(-c3ccc(-c4nc5ccc(C(F)(F)F)cc5[nH]4)cc3)c2)CC1
inactive: inhibition [2] 38% | inhibition [3] -4% | outcome [5] | outcome [6] | outcome [7] | outcome [8]
active: growth inhibition [1] 99% | growth inhibition [4] 100%

Cc1cc(C)cc(OCC(O)CN(Cc2cc(Cl)cc(Cl)c2)C(=O)Nc2ccccc2Cl)c1 (stereo not given)
active: growth inhibition [4] 93%
inactive: growth inhibition [1] 37% | inhibition [2] -1% | inhibition [3] 2% | outcome [5] | outcome [6] | outcome [7] | outcome [8]

Cc1cc(C(=O)Nc2ccc3c(c2)CCN3C2CCN(Cc3ccc(F)cc3Cl)C2)no1 (stereo not given)
active: growth inhibition [1] 96% | growth inhibition [4] 95%
inactive: inhibition [2] 7% | inhibition [3] 1% | outcome [5] | outcome [6] | outcome [7] | outcome [8]

CC(C)CCN1CCC(Oc2ccc(NC(=O)c3cccs3)cc2Cl)C1 (stereo not given)
inactive: inhibition [2] 17% | inhibition [3] 2% | outcome [5] | outcome [6] | outcome [7] | outcome [8]
active: growth inhibition [1] 93% | growth inhibition [4] 94%

CCCN1CCN(CCCNC(=O)c2cc3c(Cl)nc4ccc(C)cc4c3s2)CC1
inactive: growth inhibition [1] 27% | inhibition [2] 18% | inhibition [3] 0% | outcome [5] | outcome [6] | outcome [7] | outcome [8]
active: growth inhibition [4] 97%

O=C(Nc1cccc(-c2nn3ccccc3c2-c2ccnc(Nc3cccc(F)c3)n2)c1)c1c(F)ccc(F)c1Cl
inactive: growth inhibition [1] 38% | inhibition [2] 41% | inhibition [3] 5% | outcome [5] | outcome [6] | outcome [7] | outcome [8]
active: growth inhibition [4] 93%

Cc1nc(N=C(N)N)nc2ccc(C(C)(C)C)cc12
active: growth inhibition [1] 91% | growth inhibition [4] 96%
inactive: inhibition [2] 4% | inhibition [3] -1% | outcome [5] | outcome [6] | outcome [7] | outcome [8]

CC(COc1ccc2c(c1)OC(C)(C)CC2c1ccccc1)NCC(O)c1cccc(Cl)c1 (stereo not given)
inactive: inhibition [2] 1% | inhibition [3] 3% | outcome [5] | outcome [6] | outcome [7] | outcome [8]
active: growth inhibition [1] 96% | growth inhibition [4] 98%

Cc1nc2ccc(Nc3nccc(-c4c(-c5cccc(NC(=O)c6c(F)cccc6F)c5)nn5ccccc45)n3)cc2nc1C
active: inhibition [2] 55% | growth inhibition [4] 91%
inactive: growth inhibition [1] 45% | inhibition [3] 0% | outcome [5] | outcome [6] | outcome [7] | outcome [8]

COc1cc(NC(=O)N2CCOC(CCN3CCC(c4ccccc4)CC3)(c3ccc(Cl)c(Cl)c3)C2)cc(OC)c1OC (stereo not given)
inactive: inhibition [2] 15% | inhibition [3] -2% | outcome [5] | outcome [6] | outcome [7] | outcome [8]
active: growth inhibition [1] 73% | growth inhibition [4] 93%

COc1ccccc1NS(=O)(=O)c1cc(C(=O)Nc2ccc(N3CCOCC3)c(S(=O)(=O)Nc3ccccc3Cl)c2)ccc1Cl
active: growth inhibition [4] 97%
inactive: growth inhibition [1] 25% | inhibition [2] -3% | inhibition [3] -2% | outcome [5] | outcome [6] | outcome [7] | outcome [8]

CS(=O)(=O)c1ccc(CNCc2ccc(-c3ccc(-c4nc5ccc(C(F)(F)F)cc5[nH]4)cc3)cc2)cc1
active: growth inhibition [1] 82% | growth inhibition [4] 101%
inactive: inhibition [2] 26% | inhibition [3] 3% | outcome [5] | outcome [6] | outcome [7] | outcome [8]

CC(=O)Nc1ccc(S(=O)(=O)Nc2ccc(Nc3nc(C)cc(N4CCCCC4)n3)cc2)cc1
active: growth inhibition [1] 54% | growth inhibition [4] 89%
inactive: inhibition [2] 23% | inhibition [3] 0% | outcome [5] | outcome [6] | outcome [7] | outcome [8]

COc1c(C=NNc2nc(Nc3ccccc3)nc(Nc3ccccc3)n2)ccc(Br)c1O
inactive: growth inhibition [1] 37% | inhibition [3] 5% | outcome [5] | outcome [6] | outcome [7] | outcome [8]
active: inhibition [2] 63% | growth inhibition [4] 98%

Oc1ccc(Nc2nc(NCc3ccco3)c3ccccc3n2)cc1
active: growth inhibition [1] 78% | growth inhibition [4] 101%
inactive: inhibition [2] 7% | inhibition [3] -3% | outcome [5] | outcome [6] | outcome [7] | outcome [8]

CCOC(=O)c1ccc2nc(-c3ccc(C(=O)NC4CCN(Cc5ccccc5)CC4)s3)[nH]c2c1
active: growth inhibition [1] 95% | growth inhibition [4] 100%
inactive: inhibition [2] 32% | inhibition [3] -2% | outcome [5] | outcome [6] | outcome [7] | outcome [8]

CC(C)NCC(O)COc1ccc(Cc2ccc(OCC(O)CNC(C)C)cc2)cc1 (stereo not given)
inactive: growth inhibition [1] 18% | inhibition [2] -8% | inhibition [3] -5% | outcome [5] | outcome [6] | outcome [7] | outcome [8]
active: growth inhibition [4] 100%

CCCCCC(NCCCC)c1ccc(OCCOc2ccc(C(CCCCC)NCCCC)cc2)cc1 (stereo not given)
active: growth inhibition [1] 96% | inhibition [2] 99% | growth inhibition [4] 88%
inactive: inhibition [3] -2% | outcome [5] | outcome [6] | outcome [7] | outcome [8]

Cc1nc(N)nc(N)c1OCc1cccc2ccccc12
active: inhibition [2] 63% | growth inhibition [4] 96%
inactive: growth inhibition [1] 11% | inhibition [3] -1% | outcome [5] | outcome [6] | outcome [7] | outcome [8]

O=C(NCCCCN1CCC(c2c[nH]c3ccccc23)CC1)c1sc(-c2ccc(C(F)(F)F)cc2)nc1CO
active: growth inhibition [4] 94%
inactive: growth inhibition [1] 3% | inhibition [2] 34% | inhibition [3] 0% | outcome [5] | outcome [6] | outcome [7] | outcome [8]

CCOc1cc(C(=O)NCCc2ccc(Cl)c(Cl)c2)ccc1-c1nc2ccc(Cl)cc2[nH]1
active: growth inhibition [4] 100%
inactive: growth inhibition [1] 47% | inhibition [2] 9% | inhibition [3] -4% | outcome [5] | outcome [6] | outcome [7] | outcome [8]

CN1CCc2cc(O)c(NS(=O)(=O)c3ccc(-c4ccc(Cl)cc4)cc3)cc2CC1
inactive: growth inhibition [1] 3% | inhibition [2] 7% | inhibition [3] 3% | outcome [5] | outcome [6] | outcome [7] | outcome [8]
active: growth inhibition [4] 104%

COc1ccc2nccc([C@@H](O)CN3CCC(NCCOc4ccncc4)CC3)c2c1
inactive: growth inhibition [1] -1% | inhibition [2] 11% | inhibition [3] 1% | outcome [5] | outcome [6] | outcome [7] | outcome [8]
active: growth inhibition [4] 100%

Cc1cnccc1/C=C/c1cccc(OCCCN2CCc3ccc(S(C)(=O)=O)cc3CC2)c1
inactive: inhibition [2] 1% | inhibition [3] 1% | outcome [5] | outcome [6] | outcome [7] | outcome [8]
active: growth inhibition [1] 72% | growth inhibition [4] 92%

Nc1nccc2ccc(-c3cccc4ncccc34)cc12
inactive: inhibition [2] 40% | inhibition [3] -1% | outcome [5] | outcome [6] | outcome [7] | outcome [8]
active: growth inhibition [1] 94% | growth inhibition [4] 98%

CN1CCCc2ccc(NC(=O)c3cnc(-c4ccccc4)cn3)cc21
active: growth inhibition [1] 82% | growth inhibition [4] 87%
inactive: inhibition [2] 24% | inhibition [3] 2% | outcome [5] | outcome [6] | outcome [7] | outcome [8]

COc1cccc2cc(C(=O)N[C@@H](CC(C)C)C(=O)NC(/C=N/NC(=O)c3ccccc3)CCc3ccccc3)oc12 (stereo not given in full)
inactive: inhibition [2] 8% | inhibition [3] -3% | outcome [5] | outcome [6] | outcome [7] | outcome [8]
active: growth inhibition [1] 73% | growth inhibition [4] 88%

FC(F)(F)COc1c(CCNCCCCNCCc2ccc3ccccc3c2OCC(F)(F)F)ccc2ccccc12
inactive: inhibition [3] -3% | outcome [5] | outcome [6] | outcome [7] | outcome [8]
active: growth inhibition [1] 97% | inhibition [2] 99% | growth inhibition [4] 101%

CC(C)CC(NC(=O)c1cccc(OCCN2CCOCC2)c1)C(=O)NC(/C=N/NC(=O)c1ccccc1)CCc1ccccc1 (stereo not given)
active: growth inhibition [1] 88% | growth inhibition [4] 96%
inactive: inhibition [2] -5% | inhibition [3] -9% | outcome [5] | outcome [6] | outcome [7] | outcome [8]

CO/N=C(\C)c1ccc2c(c1)CCN(CCC1CCC(NC(=O)/C=C/c3ccc(F)cc3)CC1)CC2 (stereo not given)
inactive: growth inhibition [1] 15% | inhibition [2] 45% | inhibition [3] 1% | outcome [5] | outcome [6] | outcome [7] | outcome [8]
active: growth inhibition [4] 95%

O=c1cc(NC[C@H]2CCC[C@@H]2NC2CCCc3c2[nH]c2ccccc32)[nH]c2ccccc12 (stereo not given in full)
active: growth inhibition [4] 101%
inactive: growth inhibition [1] 25% | inhibition [2] 6% | inhibition [3] -6% | outcome [5] | outcome [6] | outcome [7] | outcome [8]

CCCc1cc(=O)[nH]c(-n2nc(C)cc2NC(=O)CC(c2ccccc2)c2ccccc2)n1
inactive: inhibition [2] 39% | inhibition [3] 4% | outcome [5] | outcome [6] | outcome [7] | outcome [8]
active: growth inhibition [1] 88% | growth inhibition [4] 97%

Cc1ccc(C(=O)Cn2nc(-c3ccc(C)c(S(=O)(=O)N4CCCCC4)c3)ccc2=O)cc1
inactive: inhibition [2] 6% | inhibition [3] -5% | outcome [5] | outcome [6] | outcome [7] | outcome [8]
active: growth inhibition [1] 76% | growth inhibition [4] 99%

FC(F)(F)COc1c(CNCCCCCCNCc2ccc3ccccc3c2OCC(F)(F)F)ccc2ccccc12
inactive: inhibition [3] 6% | outcome [5] | outcome [6] | outcome [7] | outcome [8]
active: growth inhibition [1] 79% | inhibition [2] 100% | growth inhibition [4] 101%

N#Cc1cccc(NC(=O)Nc2cccc(-c3cccc(-c4nc5ccccc5[nH]4)c3)c2)c1
active: growth inhibition [1] 96% | growth inhibition [4] 100%
inactive: inhibition [2] 46% | inhibition [3] 3% | outcome [5] | outcome [6] | outcome [7] | outcome [8]

COc1ccccc1C1CCN(C2CCC(NC(=O)c3cc4cc(C(C)C)ccc4[nH]3)CC2)CC1 (stereo not given)
active: growth inhibition [1] 98% | inhibition [2] 100% | growth inhibition [4] 101%
inactive: inhibition [3] -4% | outcome [5] | outcome [6] | outcome [7] | outcome [8]

CCOc1ccc(NC(=O)c2cccc(CN3CCCN(Cc4cccc(O)c4)CC3)c2)cc1
inactive: growth inhibition [1] 23% | inhibition [2] 22% | inhibition [3] 0% | outcome [5] | outcome [6] | outcome [7] | outcome [8]
active: growth inhibition [4] 95%

COc1ccc(S(=O)(=O)NC2CCN(c3cc(C)nc(Nc4cccc(C#N)c4)n3)CC2)cc1
inactive: inhibition [2] 9% | inhibition [3] -4% | outcome [5] | outcome [6] | outcome [7] | outcome [8]
active: growth inhibition [1] 55% | growth inhibition [4] 88%

CCOc1ccc(-n2nc3c(Cl)nnc(-c4ccccc4)c3c2-c2ccccc2)cc1
active: growth inhibition [1] 99% | growth inhibition [4] 96%
inactive: inhibition [2] 0% | inhibition [3] 9% | outcome [5] | outcome [6] | outcome [7] | outcome [8]

O=C(NCCN1CCCC1)N1CCCN(c2ncnc3cc(-c4ccc(Cl)cc4)sc23)CC1
inactive: growth inhibition [1] 32% | inhibition [2] 13% | inhibition [3] 6% | outcome [5] | outcome [6] | outcome [7] | outcome [8]
active: growth inhibition [4] 96%
